Screening data from PubChem.
Shown are actives, neighbours in structure and some others; about 3.2% of the full set was active somewhere.
HBB splice mod: modulators of hemoglobin beta chain splicing; 65,000 tested, 0.06% active; Potency, µM (titrated, usually from 46.1 µM), inactives show at the top dose activation, usual class: activators; HBB splicing reporter cell assay, activation; EGFP reporter with mutant IVS2-654 intron; response scale: normalised to 500 nM splice-correcting PNA; also: potency is read from the fitted curve at half-maximal effect; 0% is about no effect
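HeLa cells stably expressing EGFP interrupted by mutant beta-globin intron 2 (IVS2-654), 500/well in 2% FCS. Treated with compound for 2 days at 37C. Splicing correction scored as total well GFP intensity (488 nm excitation, 500-520 nm emission); 500 nM antisense PNA served as control.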
DNA Pol III inh: blocks replication by bacterial DNA polymerase III holoenzyme. reconstituted DNA polymerase III holoenzyme replication, biochemical. Potency, µM (doses to about 57.1 µM), for the others: at the highest dose activity change, negative = inhibition. 71,000 tested, 0.25% active; also: potency is read from the fitted curve at half-maximal effect; % is scaled to controls: 0 for no effect and ±100 for the full control effect
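Reconstituted *E. coli* holoenzyme (0.35 nM Pol III, 1 nM beta, 154 nM SSB, 2 nM primase) was preincubated with compound for 15 min at RT. Synthesis on 1.4 nM ssM13Gori ran 35 min, then was stopped with PicoGreen/EDTA and read as dsDNA fluorescence.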
Ub-GFP proteasome: ubiquitin-GFP accumulation via proteasome inhibition. Ubiquitin-GFP reporter cells, proteasome inhibition, GFP fluorescence; response scale: untreated = 0%, 10 µM MG-132 = 100%. Potency, µM (highest dose often 45.9 µM), for inactives: at the highest dose activation (GFP accumulation), most hits filed as activators. 67,000 tested, under 10 active; active = well fitted activation curve with a large enough effect, not every such curve was filed as active; inconclusive = small, poorly fitted or top-dose-only effect, or another doubt; inactive = no such curve, though single readings can be large or run the other way; also: potency is read from the fitted curve at half-maximal effect
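U2OS cells stably expressing ubiquitin(G76V)-GFP, seeded overnight in 0.5% FBS medium, were exposed to compounds (qHTS, 46 uM to 2.9 nM) for 4 hr at 37 °C. GFP-positive cells were counted by laser cytometry (488 ex/515 em), normalized between basal and 10 uM MG-132.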
Tau fil binding: tau filament binding. P10636. recombinant tau filaments, thioflavin S fluorescence, 15 h; filaments grown with octadecylsulfate alongside compound. Potency, µM (series often up to 57.1 µM), inactives show at the highest dose activity change, negative = inhibition. 71,000 tested, 2% active;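 also: potency is read from the fitted curve at half-maximal effect; % is scaled to controls: 0 for no effect and ±100 for the full control effect; actives lower thioflavin S fluorescence by blocking filaments or displacing dye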
Target sequence (P10636 whole entry, looked up): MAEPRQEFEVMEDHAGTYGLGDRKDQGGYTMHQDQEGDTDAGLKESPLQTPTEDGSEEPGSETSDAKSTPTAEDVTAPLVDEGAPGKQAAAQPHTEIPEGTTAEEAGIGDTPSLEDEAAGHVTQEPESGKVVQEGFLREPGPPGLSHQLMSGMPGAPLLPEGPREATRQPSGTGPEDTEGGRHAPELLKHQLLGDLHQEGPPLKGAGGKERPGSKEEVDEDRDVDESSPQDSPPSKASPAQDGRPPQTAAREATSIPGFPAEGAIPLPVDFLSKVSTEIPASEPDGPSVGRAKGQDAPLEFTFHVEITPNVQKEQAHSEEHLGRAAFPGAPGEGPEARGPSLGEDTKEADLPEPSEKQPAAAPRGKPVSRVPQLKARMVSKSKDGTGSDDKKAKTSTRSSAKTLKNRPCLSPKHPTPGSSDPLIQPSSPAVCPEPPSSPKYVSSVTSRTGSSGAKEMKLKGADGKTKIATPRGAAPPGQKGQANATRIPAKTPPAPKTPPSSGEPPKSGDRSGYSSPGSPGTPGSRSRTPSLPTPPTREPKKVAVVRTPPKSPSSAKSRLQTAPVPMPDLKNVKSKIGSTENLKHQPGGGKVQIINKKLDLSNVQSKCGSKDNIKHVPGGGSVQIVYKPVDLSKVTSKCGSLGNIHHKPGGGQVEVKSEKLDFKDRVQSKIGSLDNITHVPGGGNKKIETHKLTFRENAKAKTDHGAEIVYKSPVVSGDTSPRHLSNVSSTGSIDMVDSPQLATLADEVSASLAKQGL
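Read-out: ThS fluorescence, 450 nm excitation/510 nm emission; lower signal marks blocked filament formation or displaced dye. Tau at 1 uM with 30 uM ODS, 10 uM ThS, 5 mM DTT, 100 mM NaCl, 10 mM HEPES pH 7.4; 15 h, 37 C.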
15-hLO inh: 15-hLO (ALOX15) enzyme inhibition; purified 15hLO-1, xylenol orange hydroperoxide absorbance; Potency, µM (titrated, usually from 57.1 µM), without a hit: at the top dose activity change, negative = inhibition, usual class: inhibitors; 74,000 tested, 1.4% active; P16050; AID 887; also: potency is read from the fitted curve at half-maximal effect; % is scaled to controls: 0 for no effect and ±100 for the full control effect; nearly all actives have a fitted effect of over 55% in size
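Purified human 15hLO-1 (40 nM final) in 25 mM Hepes pH 7.5, 0.01% Triton X-100 was preincubated with compound 15 min at room temperature, then reacted 6 min with 50 uM arachidonic acid; hydroperoxide detected by Fe-XO, 573/405 nm absorbance ratio.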
Epigenetic mod: epigenetic GFP locus derepression in mouse cells. Potency, µM (top dose mostly 46.1 µM), inactives show top-dose GFP derepression (activation). 68,000 tested, 0.09% active. mouse C127i GFP locus derepression, cytometry, 30 h; also: % of control where 0% means no effect
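Read-out is the number of GFP-positive cells, scored as fluorescent objects 20 to 120 um wide, reflecting derepression of a silenced CMV-GFP reporter in murine C127i cells after 30 h compound exposure at 37 C.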
Starred values were filed as active, the others as inactive; i = inactive; u = inconclusive; x = no result given; ! = not active in a repeat; [ ] = remark or other dose. Unless noted, calls follow the shape of the dose curve; as a rule, active = well fitted curve in the direction sought with a large enough effect; inconclusive = small, poorly fitted or top-dose-only effect, or another doubt; inactive = no such curve, though single readings can be large; an effect the other way counts as inactive or inconclusive.

SMILES | HBB splice mod | DNA Pol III inh | Ub-GFP proteasome | Tau fil binding | 15-hLO inh | Epigenetic mod
C=CCOC(=O)C(C#N)c1nc2ccccc2nc1N1CCN(Cc2ccccc2)CC1 (stereo unspecified) | 0%[1.84 µM] | 0% | 7% | 1.6µM* | -28% | 4%
OC12CCCCC1C(c1ccc3c(c1)OCO3)N(Cc1ccc(F)cc1)CC2 (stereo unspecified) | 5%[0.369 µM] | 1% | 1% | u | -2% | 3%
CO[C@H]1COC(=O)[C@H](C)COC(=O)[C@H](C)NC(=O)C/C=C\[C@H]1C | 1%[9.22 µM] | x | x | x | 6%[11.4 µM] | x
Oc1ccc2ccccc2c1/C=N/n1cnnc1 | x | x | x | x | x | 0%[20.6 µM]
Clc1ccc(-c2ccc(-c3nn4c(-c5ccco5)nnc4s3)o2)cc1 | 0% | -11% | 1% | 25µM* | 16µM* | -3%
CO[C@@H]1/C=C\O[C@]2(C)Oc3c(C)c(O)c4c(O)c(c(CN5CCN(C)CC5)c(O)c4c3C2=O)NC(=O)/C(C)=C\C=C[C@@H](C)[C@@H](O)[C@H](C)[C@@H](O)[C@H](C)[C@H](OC(C)=O)[C@@H]1C | 5%[9.22 µM] | -6%[11.4 µM] | 3%[9.17 µM] | 3%[11.4 µM] | u | 0%[9.22 µM]
CC/C(=C(\c1ccccc1)c1ccc(OCCN(C)C)cc1)c1ccc(O)cc1 | 0% | -1% | x | -10% | -17% | x
CCN(CC)c1ccc2cc(-c3nc4ccccc4[nH]3)c(=O)oc2c1 | 0.79µM* | 414%[11.4 µM] | 0.5µM* | i[11.4 µM] | -2%[11.4 µM] | 0.16µM*
NC(=O)c1c(NC(=O)CSc2nnc(-c3ccco3)n2-c2ccccc2)sc2c1CCC2 | -3% | -7% | -1% | 22% | 25µM* | 4%
Cc1cc(-c2nnc(-c3ccccc3)c(-c3ccccc3)n2)c(C)o1 | -1% | -2% | -10% | 16µM* | 25µM* | 27%
OC[C@@H]1NC[C@@H](O)[C@H]1O | 1% | -6% | -6% | -6% | 10% | 0%
COc1ccc(N2CCN(Cc3nc(N)nc(Nc4ccc(C)c(Cl)c4)n3)CC2)cc1 | -1%[1.84 µM] | 7% | 9% | 8% | -21% | -2%
C[C@@H]1CCCN(CP(=O)(c2ccccc2)c2ccccc2)C1 | 3%[9.22 µM] | -10%[11.4 µM] | -8%[9.17 µM] | 2%[11.4 µM] | 5%[11.4 µM] | 2%[9.22 µM]
c1ccc(-c2ccc(N3CC4(CCNCC4)C3)cc2)cc1 | -2% | -1% | -7% | 13µM* | -27% | -5%[9.22 µM]
COC(=O)c1ccc(CCc2cc(O)ccc2O)cc1 | 3%[9.22 µM] | -9%[11.4 µM] | -1%[9.17 µM] | 3%[11.4 µM] | 1.6µM* | 10%[9.22 µM]
CCn1c2ccccc2c2cc(NC(=O)Cc3ccc(S(=O)(=O)N4CCOCC4)s3)ccc21 | -5% | -5% | -9% | 6.3µM* | -17% | -1%
CN1CCN(c2ncc3nc(-c4cccs4)c(=O)n(Cc4cccs4)c3n2)CC1 | u | -18% | u | i | -15% | 2%[9.22 µM]
O=C(c1ccc2c(c1)OCO2)[C@@H]1[C@@H]2C(=O)N(C3CCCCC3)C(=O)[C@@H]2C2c3ccccc3C=CN21 (stereo partly specified) | 2%[57.5 µM] | -5% | 1% | u | 16µM* | 2%
Nc1nc(Nc2ccccc2)nc2c1ncn2[C@@H]1O[C@@H](CO)[C@H](O)[C@@H]1O | 0% | -2% | 7% | -8% | 6% | -1%
COC(=O)c1ccc2ncccc2c1 | 3% | -8% | 7% | -11% | 7.9µM* | 6%
COc1cccc(C(=O)NCC(c2cccnc2)N2CCN(c3ccccc3OC)CC2)c1 (stereo unspecified) | -1% | -3% | 5% | 121% | 13µM* | x
Cc1c(CN(C)C)c2c(n1C)C(=O)c1ccc(Br)cc1-2 | 0% | -13% | 0% | 2.5µM* | 3% | -1%
CC(=O)OC(C(=O)c1ccccc1)c1ccccc1 (stereo unspecified) | 1% | 0% | x | 8% | -2% | x
N=c1c(C(=O)NCc2ccco2)cc2c(=O)n3ccccc3nc2n1CCc1ccccc1 | -5% | -16% | 8% | 0.63µM* | 13µM* | -2%
CCOc1cc(C2CC(=O)N3CN(C4CCCCC4)CSC3=C2C#N)ccc1O (stereo unspecified) | 0% | -3% | -6% | -19% | u | x
SMILES | HBB splice mod | DNA Pol III inh | Ub-GFP proteasome | Tau fil binding | 15-hLO inh | Epigenetic mod
C[N+]1(C)CCO[C@](O)(c2ccccc2)C1 | 0%[9.22 µM] | -11%[11.4 µM] | 2%[9.17 µM] | 6%[11.4 µM] | 7%[11.4 µM] | -2%[9.22 µM]
CC(C)(N)C(=O)N[C@@H]1C(=O)N2[C@@H]1SC(C)(C)[C@H]2C(=O)O | 2%[9.22 µM] | -14%[11.4 µM] | -5%[9.17 µM] | 2%[11.4 µM] | 4%[11.4 µM] | 0%[9.22 µM]
c1ccc2c(c1)Cc1cc3cc4c(cc3nc1-2)OCO4 | 1% | -21% | x | 13% | x | x
O=[N+]([O-])c1cccc2c(Br)[nH]nc12 | 0% | -8% | -1% | 40µM*! | 13µM* | 1%
c1ccc2c(NC3CCNCC3)nc(-c3ccoc3)nc2c1 | 2% | -16% | -5% | -25% | -8% | 11%[9.22 µM]
CN(C)CCCNc1cc(O)c2c(c1O)C(=O)c1ccccc1C2=O | 0%[9.22 µM] | u | -6%[9.17 µM] | 1µM* | 3%[11.4 µM] | 2%[9.22 µM]
CCS(=O)(=O)Nc1c(C(=O)OC)[nH]c2ccccc12 | 2% | -10% | 15% | -6% | 3% | 0%
COc1ccc(N2CCN(c3nc(NC(C)(C)C)nc(N4CCCCC4)n3)CC2)cc1 | 0% | -3% | 2% | 10µM* | -8% | -3%
